Assay results taken from the supplement of paper PMC12636033.
± gives the standard deviation of the averaged measurements. In all, about 33,000 sequences were measured (“E-score (rank enrichment, -0.5 to 0.5)”: median about -0.0075, highest 2% from about 0.23 on). For the sample, the highest values were picked, then their nearest neighbours and some sequences at random.

system: WT Max(13-93) synthetic (M65Nle); experiment: PBM 8-mer E-score (E-score (rank enrichment, -0.5 to 0.5)); higher = stronger preferential binding
Protocol: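 Protein binding microarray (universal PBM chip covering all 10-mers in fixed probe flanks) with chemically synthesized human Max(13-93) bHLH-LZ analogs (not full-length Max) bearing noncanonical residues (hArg, Tha, Aib, Nle at 65) and aromatic Cys staples. Read-out per 8-mer (and its reverse complement): E-score (rank-based enrichment, -0.5 to 0.5) and Z-score of median probe intensity.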

Sequence | PBM 8-mer E-score
TAGGCATA | 0.0815 ± 0.076
AGCGGAGG | -0.124 ± 0.11
ATGATCGC | -5e-06 ± 0.043
CTATATGC | 0.168 ± 0.083
ACGTGATC | 0.365 ± 0.03
AGATGCAA | 0.152 ± 0.13
CCTAAGGA | 0.089 ± 0.0031
CATATAAG | 0.21 ± 0.012
CCCGCGCC | -0.134 ± 0.14
AAGAAATG | 0.101 ± 0.04
GACATTAC | 0.0651 ± 0.0097
AGGATATC | 0.084 ± 0.03
CCGTTAGC | -0.112 ± 0.12
ATTAAGTA | 0.259 ± 0.051
TTATTAAA | 0.131 ± 0.26
AATGCAAG | 0.117 ± 0.074
GGTTCCTA | -0.109 ± 0.046
GATTAAAC | 0.0366 ± 0.087
AGCACGTC | -0.118 ± 0.093
GCGTGATA | 0.157 ± 0.0055
ATCATTAA | 0.238 ± 0.023
AATCCAAC | 0.0162 ± 0.14
ACATGGCC | 0.232 ± 0.14
AACAAGTA | 0.0942 ± 0.0044
CATGGAAG | 0.251 ± 0.028

Sequence | PBM 8-mer E-score
CCTTTAGC | -0.065 ± 0.16
CACAACAA | 0.17 ± 0.053
CAGCGCCA | -0.237 ± 0.0045
CAACCCTA | 0.00074 ± 0.036
ATAACACC | 0.106 ± 0.076
AAACATAC | 0.233 ± 0.027
GATCAAGA | -0.00477 ± 0.11
ACACGTAG | 0.0871 ± 0.035
GAATGGGA | 0.0933 ± 0.016
ACACGCGT | 0.325 ± 0.013
ACCGGCAC | 0.0185 ± 0.12
GTGCTGGA | -0.0429 ± 0.077
ATAACTAC | 0.239 ± 0.077
TAAGACAA | 0.26 ± 0.04
ACTGAGAC | -0.109 ± 0.043
ATCTTACG | -0.013 ± 0.042
CCCGGTAA | -0.114 ± 0.034
TGATCGAA | 0.0153 ± 0.063
AGATGTTC | -0.10933 ± 4.9e-05
ACGCGCCA | 0.0474 ± 0.11
AATCGCCG | -0.197 ± 0.032
AGTGCCCC | -0.0153 ± 0.009
CAATAACA | 0.193 ± 0.046
GATAAAAC | 0.141 ± 0.1
GTTAGAGA | -0.0703 ± 0.011

Sequence | PBM 8-mer E-score
CGCACAGC | -0.171 ± 0.087
GATATTAC | 0.237 ± 0.02
CGTGGGGC | 0.119 ± 0.11
GGTCCCAC | -0.0853 ± 0.11
GCACAGGC | -0.146 ± 0.038
AGATTATG | -0.178 ± 0.043
CACGCGAG | 0.0779 ± 0.018
CACGCTCG | 0.266 ± 0.035
TATTATCA | 0.2 ± 0.026
ATGTAATA | 0.25 ± 0.011
ATAACACA | 0.181 ± 0.095
AGGGGTCC | -0.221 ± 0.0076
CTGTTGCA | 0.0892 ± 0.013
AATACATG | 0.243 ± 0.072
AGCCTAGG | -0.0541 ± 0.089
AAAAATAC | 0.2 ± 0.033
GCACGACA | -0.0608 ± 0.098
CCGTGAGC | -0.142 ± 0.048
CGTAGGCA | -0.0828 ± 0.077
CACATACG | 0.0417 ± 0.11
TAAGGTAA | 0.156 ± 0.086
CCGCAGAG | -0.0777 ± 0.023
CATTTATA | 0.192 ± 0.047
CATGCGTA | 0.346 ± 0.038
CTATGGTA | 0.0296 ± 0.11

Sequence | PBM 8-mer E-score
AAAACAGC | 0.0957 ± 0.12
TATCTGCA | 0.0121 ± 0.066
AGCAGCTA | -0.199 ± 0.04
CTATAAAA | 0.0799 ± 0.029
TGTGCACA | 0.132 ± 0.071
GATACTGA | -0.0332 ± 0.11
TAAGGAGA | 0.0617 ± 0.054
CTACTAAC | 0.279 ± 0.095
GGTCGGAA | -0.0727 ± 0.14
ATAATTAG | 0.237 ± 0.16
CAAACACC | 0.118 ± 0.15
AGCACGTG | 0.4878 ± 0.00074
AGCAAACC | 0.102 ± 0.14
GGTAAAAA | -0.00424 ± 0.074
ACTGCGCT | 0.0213 ± 0.097
ACCCCGCG | -0.0797 ± 0.15
AAGATATA | 0.253 ± 0.046
AATAAAAC | 0.296 ± 0.056
AATGGTCT | -0.085 ± 0.06
AACCTAGT | -0.18 ± 0.029
CTTTCCTA | 0.0286 ± 0.077
AATGATAA | 0.146 ± 0.062
CTGCGAAC | -0.0246 ± 0.099
CTGCGCAC | 0.0305 ± 0.029
CCGTACCA | -0.129 ± 0.033

Sequence | PBM 8-mer E-score
AAGCACGA | 0.125 ± 0.0091
ATGCAGTG | 0.0344 ± 0.068
GAACACGC | 0.105 ± 0.04
AAACATAG | 0.21 ± 0.031
AAGTATAA | 0.225 ± 0.069
CCGCCTCA | -0.108 ± 0.14
GACGACAA | 0.0432 ± 0.014
TCTGAAGA | -0.204 ± 0.095
ACCGCTAG | -0.0126 ± 0.12
ATAAAAAG | 0.283 ± 0.11
CTACGTCC | -0.0109 ± 0.12
AAGCGTTG | -0.0943 ± 0.073
AATCGATC | -0.232 ± 0.024
AAAAGCAA | 0.066 ± 0.13
CATACATC | 0.135 ± 0.022
ATCCTTTC | 0.0595 ± 0.17
AACGTGAG | 0.132 ± 0.048
AAATGTTG | -0.0126 ± 0.086
ACCATATC | 0.0455 ± 0.019
TGTACACA | 0.159 ± 0.071
TAATATAA | 0.183 ± 0.014
ACAAAGAT | 0.0862 ± 0.049
AACATACG | 0.246 ± 0.04
AAGAACAG | 0.137 ± 0.033
GCTTTTAA | -0.0112 ± 0.043

Sequence | PBM 8-mer E-score
ACAAGTGA | 0.0895 ± 0.13
ACACGCGG | 0.281 ± 0.03
ACGAAAAA | 0.221 ± 0.056
ACGCATGC | 0.281 ± 0.04
ATGCACGC | 0.26 ± 0.026
GTGCATCA | 0.0702 ± 0.089
GCACATCC | -0.00788 ± 0.08
AGGTGGCG | 0.13 ± 0.021
ACGTGTGC | 0.348 ± 0.0039
ATTAATAC | 0.102 ± 0.0018
CCCGGAAG | -0.252 ± 0.034
TCTAACAA | -0.0242 ± 0.029
TCCTTTCA | 0.177 ± 0.086
AGAATAAT | 0.177 ± 0.0073
ACCTCAAT | -0.0496 ± 0.16
AGTGACCA | -0.0103 ± 0.17
GCGTGGTA | 0.215 ± 0.12
CGGTCCAA | -0.19 ± 0.19
CCCATACA | 0.0285 ± 0.11
ACGTGGTA | 0.347 ± 0.069
AAGCATAC | 0.105 ± 0.023
GGTTAGGA | 0.0556 ± 0.043
CGCTGTGA | -0.0883 ± 0.11
TATGTGAA | 0.254 ± 0.13
ACACGTGC | 0.4859 ± 0.0013

Sequence | PBM 8-mer E-score
AAAGAATA | 0.241 ± 0.039
AACATACA | 0.26 ± 0.062
CCACGTGC | 0.488 ± 0.0054
ACGGCCAT | -0.0405 ± 0.11
ATATATGC | 0.0949 ± 0.049
CCAGGACC | -0.162 ± 0.086
GTGATAAA | 0.143 ± 0.05
ATTATATA | 0.125 ± 0.052
AATAAAAT | 0.144 ± 0.068
ATCTTGGA | -0.118 ± 0.068
CATCGAGA | -0.0265 ± 0.036
CGGCAGAC | -0.218 ± 0.039
AACTATTG | 0.139 ± 0.033
CTGTTATA | 0.055 ± 0.085
AATAATGT | 0.173 ± 0.097
GATTCCCA | -0.0229 ± 0.034
TGTCTAAA | 0.127 ± 0.015
CATGCACA | 0.353 ± 0.0061
GAAACATA | 0.27 ± 0.089
AAGTTAAG | -0.0928 ± 0.093
CCAGTGAA | -0.0413 ± 0.11
CGTGTGCA | 0.3 ± 0.047
TAGGCACA | 0.0603 ± 0.0065
